Measurements: the supplement of paper PMC11732987, “Enantioselective OTUD7B fragment discovery through chemoproteomics screening and high-throughput optimisation” (Communications Chemistry, 2025)

What was measured:
Test in all cases: log2 ratio of Biotin-Ahx-Ub-VS probe labelling (fragment/DMSO); higher = less target engagement (more negative = stronger competition), active = hit call of the paper (q ≤ 0.05, log2 ratio ≤ -1)
Conditions in all cases: compound concentration: 200 uM; treatment time: 3 h
ALG13 = target: T1, ALG13 (UniProt Q9NP73)
T1 sequence (whole entry): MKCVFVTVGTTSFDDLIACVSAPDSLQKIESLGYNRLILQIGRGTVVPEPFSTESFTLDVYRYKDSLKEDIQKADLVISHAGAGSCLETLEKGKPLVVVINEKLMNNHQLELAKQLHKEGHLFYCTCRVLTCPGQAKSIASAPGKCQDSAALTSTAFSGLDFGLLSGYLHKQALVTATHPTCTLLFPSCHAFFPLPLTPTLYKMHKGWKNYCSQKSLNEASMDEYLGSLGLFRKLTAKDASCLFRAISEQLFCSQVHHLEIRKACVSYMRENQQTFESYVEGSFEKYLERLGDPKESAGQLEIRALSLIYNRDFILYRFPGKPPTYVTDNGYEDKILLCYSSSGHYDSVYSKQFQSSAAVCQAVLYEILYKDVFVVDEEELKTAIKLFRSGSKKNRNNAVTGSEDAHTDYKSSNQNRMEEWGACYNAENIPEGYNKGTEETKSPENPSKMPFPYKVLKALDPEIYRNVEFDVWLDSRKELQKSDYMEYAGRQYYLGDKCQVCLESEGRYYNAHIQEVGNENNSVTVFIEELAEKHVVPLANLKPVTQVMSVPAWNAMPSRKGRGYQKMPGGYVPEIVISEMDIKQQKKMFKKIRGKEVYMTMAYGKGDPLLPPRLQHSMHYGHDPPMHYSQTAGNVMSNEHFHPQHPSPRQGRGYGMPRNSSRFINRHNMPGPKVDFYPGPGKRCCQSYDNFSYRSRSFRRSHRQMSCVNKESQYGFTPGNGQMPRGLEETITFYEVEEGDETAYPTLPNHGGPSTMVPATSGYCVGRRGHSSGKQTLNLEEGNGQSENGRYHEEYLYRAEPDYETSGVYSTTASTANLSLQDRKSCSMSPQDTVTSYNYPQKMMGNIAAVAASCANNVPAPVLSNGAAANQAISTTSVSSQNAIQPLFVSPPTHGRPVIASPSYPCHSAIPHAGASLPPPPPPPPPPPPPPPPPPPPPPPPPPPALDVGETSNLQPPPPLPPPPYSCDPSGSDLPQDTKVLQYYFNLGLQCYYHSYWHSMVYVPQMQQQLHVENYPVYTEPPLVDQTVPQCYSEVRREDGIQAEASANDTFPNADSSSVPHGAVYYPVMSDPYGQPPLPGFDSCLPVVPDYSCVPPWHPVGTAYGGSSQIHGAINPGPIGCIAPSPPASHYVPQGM
How it was run: (§1)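 Fragment (200 µM) or vehicle was incubated for 3 h with triplicate HEK293T lysate samples of 495 µg, which were then treated with Biotin-Ahx-Ub-VS at 0.5 µM final for 1 h. Labelled DUBs were enriched on NeutrAvidin, digested with LysC and trypsin, and analysed by diaPASEF LC-MS/MS. Values are average log2 fragment/vehicle ratios from an unpaired t-test on global-median-normalised Spectronaut label-free quantities, using proteins with ≥2 unique peptides.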

ATXN3 = ATXN3 (UniProt P54252)
How it was run: as §1

BAP1 = target: T2, BAP1 (UniProt Q92560)
T2 sequence (whole entry): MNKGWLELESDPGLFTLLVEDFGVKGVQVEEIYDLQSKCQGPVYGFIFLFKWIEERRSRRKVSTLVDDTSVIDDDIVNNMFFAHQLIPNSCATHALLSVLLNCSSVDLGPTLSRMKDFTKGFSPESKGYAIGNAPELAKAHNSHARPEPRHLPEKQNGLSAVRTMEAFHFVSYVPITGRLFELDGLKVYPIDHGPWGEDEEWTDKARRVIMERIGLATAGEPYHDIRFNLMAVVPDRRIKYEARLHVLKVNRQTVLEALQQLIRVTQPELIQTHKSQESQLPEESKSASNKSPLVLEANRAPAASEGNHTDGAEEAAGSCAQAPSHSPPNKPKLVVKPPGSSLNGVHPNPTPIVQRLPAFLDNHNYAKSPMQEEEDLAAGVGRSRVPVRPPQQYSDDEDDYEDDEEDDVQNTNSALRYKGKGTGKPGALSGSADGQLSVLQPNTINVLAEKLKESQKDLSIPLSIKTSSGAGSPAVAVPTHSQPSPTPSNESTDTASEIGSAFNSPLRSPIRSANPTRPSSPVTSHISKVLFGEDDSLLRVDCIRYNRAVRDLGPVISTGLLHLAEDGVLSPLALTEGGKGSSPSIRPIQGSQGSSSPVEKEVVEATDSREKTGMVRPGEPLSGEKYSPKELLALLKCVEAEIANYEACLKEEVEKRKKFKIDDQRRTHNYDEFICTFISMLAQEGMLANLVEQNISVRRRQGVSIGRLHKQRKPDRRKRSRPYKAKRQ
How it was run: as §1

EIF3F = EIF3F (UniProt O00303)
How it was run: as §1

EIF3H = EIF3H (UniProt O15372)
How it was run: as §1

FAM105A = target: T3, FAM105A (UniProt Q9NUU6)
T3 sequence (whole entry): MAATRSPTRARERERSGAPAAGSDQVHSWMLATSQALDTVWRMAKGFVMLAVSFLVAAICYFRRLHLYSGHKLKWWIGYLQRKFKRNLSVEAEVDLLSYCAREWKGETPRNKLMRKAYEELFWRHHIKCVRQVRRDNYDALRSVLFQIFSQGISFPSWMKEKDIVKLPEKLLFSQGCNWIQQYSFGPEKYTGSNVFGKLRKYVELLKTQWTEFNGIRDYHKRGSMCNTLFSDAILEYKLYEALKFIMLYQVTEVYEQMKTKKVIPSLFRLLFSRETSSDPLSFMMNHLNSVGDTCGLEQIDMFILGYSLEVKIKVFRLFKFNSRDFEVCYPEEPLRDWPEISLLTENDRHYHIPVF
How it was run: as §1

OTUB1 = OTUB1 (UniProt Q96FW1)
How it was run: as §1

OTUD4 = target: T4, OTUD4 (UniProt Q01804)
T4 sequence (whole entry): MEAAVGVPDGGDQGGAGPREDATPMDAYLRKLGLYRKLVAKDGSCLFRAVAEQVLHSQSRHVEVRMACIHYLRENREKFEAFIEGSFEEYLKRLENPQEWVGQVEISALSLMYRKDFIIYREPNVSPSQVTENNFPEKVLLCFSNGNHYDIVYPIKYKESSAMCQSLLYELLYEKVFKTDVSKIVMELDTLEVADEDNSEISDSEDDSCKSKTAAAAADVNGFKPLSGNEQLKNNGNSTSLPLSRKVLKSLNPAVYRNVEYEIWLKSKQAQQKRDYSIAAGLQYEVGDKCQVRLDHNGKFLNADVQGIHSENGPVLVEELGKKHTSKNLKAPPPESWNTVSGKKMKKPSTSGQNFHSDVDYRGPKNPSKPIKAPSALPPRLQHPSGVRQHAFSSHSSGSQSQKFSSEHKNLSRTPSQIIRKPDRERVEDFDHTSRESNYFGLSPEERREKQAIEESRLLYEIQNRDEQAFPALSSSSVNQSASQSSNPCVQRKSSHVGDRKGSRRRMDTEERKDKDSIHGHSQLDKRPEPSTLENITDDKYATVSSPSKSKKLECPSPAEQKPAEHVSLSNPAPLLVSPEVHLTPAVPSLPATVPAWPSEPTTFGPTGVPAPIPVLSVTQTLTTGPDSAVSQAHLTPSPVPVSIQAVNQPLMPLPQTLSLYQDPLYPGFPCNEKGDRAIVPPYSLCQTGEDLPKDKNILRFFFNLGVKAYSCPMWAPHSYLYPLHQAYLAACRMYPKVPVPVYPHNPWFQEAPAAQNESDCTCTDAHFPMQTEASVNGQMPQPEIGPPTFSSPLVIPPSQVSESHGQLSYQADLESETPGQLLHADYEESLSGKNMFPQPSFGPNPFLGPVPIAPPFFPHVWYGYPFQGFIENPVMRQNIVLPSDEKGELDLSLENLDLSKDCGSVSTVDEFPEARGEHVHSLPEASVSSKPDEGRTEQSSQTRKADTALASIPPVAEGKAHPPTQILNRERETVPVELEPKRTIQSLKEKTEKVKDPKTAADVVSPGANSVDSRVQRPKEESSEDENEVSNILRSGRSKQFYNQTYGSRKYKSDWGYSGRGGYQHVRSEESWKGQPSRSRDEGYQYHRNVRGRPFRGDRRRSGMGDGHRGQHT
How it was run: as §1

OTUD5 = target: T5, OTUD5 (UniProt Q96G74)
T5 sequence (whole entry): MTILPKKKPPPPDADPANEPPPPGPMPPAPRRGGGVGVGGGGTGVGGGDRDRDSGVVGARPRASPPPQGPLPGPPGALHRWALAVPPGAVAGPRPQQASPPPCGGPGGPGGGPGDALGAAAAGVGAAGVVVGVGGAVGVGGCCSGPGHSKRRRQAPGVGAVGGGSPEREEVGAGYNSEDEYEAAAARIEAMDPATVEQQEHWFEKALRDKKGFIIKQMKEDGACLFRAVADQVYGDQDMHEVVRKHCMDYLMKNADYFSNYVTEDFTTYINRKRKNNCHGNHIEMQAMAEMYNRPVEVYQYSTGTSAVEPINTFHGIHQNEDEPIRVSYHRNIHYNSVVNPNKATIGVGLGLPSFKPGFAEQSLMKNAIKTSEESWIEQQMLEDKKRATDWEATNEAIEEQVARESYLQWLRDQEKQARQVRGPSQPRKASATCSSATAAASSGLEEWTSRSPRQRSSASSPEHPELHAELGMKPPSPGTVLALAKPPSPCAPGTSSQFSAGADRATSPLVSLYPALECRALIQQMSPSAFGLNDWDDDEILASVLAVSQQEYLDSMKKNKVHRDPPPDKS
How it was run: as §1

Measured: log2 ratio of Biotin-Ahx-Ub-VS probe labelling

Sequence of ATXN3 (P54252 whole entry): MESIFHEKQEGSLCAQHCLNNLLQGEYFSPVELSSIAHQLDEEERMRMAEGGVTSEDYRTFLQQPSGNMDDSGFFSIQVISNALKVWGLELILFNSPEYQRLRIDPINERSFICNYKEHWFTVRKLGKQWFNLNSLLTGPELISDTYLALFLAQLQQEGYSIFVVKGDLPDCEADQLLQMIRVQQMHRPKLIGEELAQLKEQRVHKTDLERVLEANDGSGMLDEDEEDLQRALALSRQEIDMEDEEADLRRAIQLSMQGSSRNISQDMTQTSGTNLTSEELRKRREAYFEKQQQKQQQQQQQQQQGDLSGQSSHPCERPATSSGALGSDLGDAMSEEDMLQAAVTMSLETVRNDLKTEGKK
Sequence of OTUB1 (Q96FW1 whole entry): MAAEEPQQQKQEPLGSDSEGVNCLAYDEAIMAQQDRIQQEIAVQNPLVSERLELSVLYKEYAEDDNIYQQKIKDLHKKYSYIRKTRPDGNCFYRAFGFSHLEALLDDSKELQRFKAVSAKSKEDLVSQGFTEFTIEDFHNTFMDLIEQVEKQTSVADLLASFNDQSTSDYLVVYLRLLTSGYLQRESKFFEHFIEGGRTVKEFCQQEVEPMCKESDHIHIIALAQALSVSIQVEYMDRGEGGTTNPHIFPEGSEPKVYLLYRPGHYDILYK
Sequence of EIF3F (O00303 whole entry): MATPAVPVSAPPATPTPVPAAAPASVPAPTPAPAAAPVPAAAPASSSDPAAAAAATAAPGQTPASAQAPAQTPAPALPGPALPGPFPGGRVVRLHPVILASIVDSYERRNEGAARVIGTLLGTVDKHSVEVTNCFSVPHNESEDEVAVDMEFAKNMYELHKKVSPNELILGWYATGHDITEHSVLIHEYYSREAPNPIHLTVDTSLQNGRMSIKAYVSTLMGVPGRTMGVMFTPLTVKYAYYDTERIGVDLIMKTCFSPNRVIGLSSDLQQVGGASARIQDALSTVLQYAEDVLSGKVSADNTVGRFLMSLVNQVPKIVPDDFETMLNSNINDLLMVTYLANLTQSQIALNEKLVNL
Sequence of EIF3H (O15372 whole entry): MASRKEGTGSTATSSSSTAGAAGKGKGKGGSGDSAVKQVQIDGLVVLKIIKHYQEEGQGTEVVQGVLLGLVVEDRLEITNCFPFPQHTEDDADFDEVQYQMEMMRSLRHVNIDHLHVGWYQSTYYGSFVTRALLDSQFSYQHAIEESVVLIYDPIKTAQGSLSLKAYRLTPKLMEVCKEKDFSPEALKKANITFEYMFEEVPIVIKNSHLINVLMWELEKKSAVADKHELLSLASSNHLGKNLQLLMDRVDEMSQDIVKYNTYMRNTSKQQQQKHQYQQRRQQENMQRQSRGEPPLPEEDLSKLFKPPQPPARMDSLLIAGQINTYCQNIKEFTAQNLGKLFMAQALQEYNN

Cc1cccn2cc(CCNC(=O)CCl)nc12.Cl
inactive: ALG13 0.103 | ATXN3 -0.114 | BAP1 -0.597 | EIF3F -0.323 | EIF3H 0.00132 | FAM105A 0.112 | OTUB1 -0.0371 | OTUD4 0.123 | OTUD5 0.0126
